Data as given in PubChem BioAssay (Tox21).
Records with an inconclusive call do not appear. Active and inactive are the calls of the source. Calls come from the whole dose curve; as a rule, active = well fitted cell-killing curve with a large enough effect in the repeat runs; inconclusive = weak or mixed curves, or effect the other way; inactive = flat fitted curve, though single readings scatter.

Test: qHTS assay to identify small molecule antagonists of the androgen receptor (AR) signaling pathway using the MDA cell line - cell viability counter screen (AID 743041; note: nearly all actives have a fitted effect of over 45% in size)
Details: MDA-kb2 viability, CellTiter-Fluor, 16 h, cells co-treated with R1881 androgen agonist; series mostly up to 70.3 µM; viability change, negative = cytotoxic: at the top concentration
How it was run: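 Viability counter screen run alongside the AR antagonist reporter: cells seeded 5 h before compound, R1881 added, 16 h incubation at 37C without CO2, fluorescent CellTiter-Fluor signal quantified.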
% is set by controls: 0 for no effect and ±100 for the full control effect; potency is the fitted concentration of half-maximal effect.

Question: With `Clc1c(Cl)c(Cl)c(Cl)c(Cl)c1Cl` as the compound, how does the viability change, negative = cytotoxic read?
Answer: -2.06% [at 8.47 µM] (inactive)

Question: Which “viability change, negative = cytotoxic” value does the source give for `O.O.O.O.O.O.O=S(=O)([O-])[O-].[Ni+2]` here?
Answer: 2.1% (inactive)

Question: For `CCOP(=O)(OCC)Oc1nc(Cl)c(Cl)cc1Cl`, which “viability change, negative = cytotoxic” value is on record?
Answer: -18.6% (inactive)

Question: For `CN1C(=O)[C@@H](NC(=O)c2cc3ccccc3[nH]2)N=C(c2ccccc2)c2ccccc21`, which “viability change, negative = cytotoxic” value is on record?
Answer: -2.8% (inactive)

Question: With `Cc1c([N+](=O)[O-])cc2c(c1[N+](=O)[O-])C(C)(C)CC2(C)C` as the compound, how does the “viability change, negative = cytotoxic” value read?
Answer: 24.2% (inactive)

Question: Which viability change, negative = cytotoxic does the source give for `CC(=O)[O-].CC(=O)[O-].CC(=O)[O-].[Sb+3]` here?
Answer: -11.1% [at 8.47 µM] (inactive)

Question: With `ClCBr` as the compound, how does the “viability change, negative = cytotoxic” value read?
Answer: 7.11% [at 95 µM] (inactive)

Question: For `Cc1ccn2nc(S(=O)(=O)Nc3c(F)cccc3F)nc2n1`, which “viability change, negative = cytotoxic” value is on record?
Answer: 23.1% (inactive)

Question: Which “viability change, negative = cytotoxic” value does the source give for `CC(=O)O.CC(=O)O.CC(=O)O.CC(=O)O.CC(=O)O.CC(=O)O.CC(=O)O.O.O.[Cr].[Cr].[Cr]` here?
Answer: 3.82% (inactive)

Question: With `CCCC[N+]1(C)CCCC1` (tested in a mixture with another compound) as the compound, how does the “viability change, negative = cytotoxic” value read?
Answer: 1.19% [at 95 µM] (inactive)

Question: Which Potency does the source give for `CC(=O)[O][Sn]([c]1ccccc1)([c]1ccccc1)[c]1ccccc1` here?
Answer: 5.45 µM (active)

Question: For `Cc1cccc(Cc2cnc[nH]2)c1C`, which “viability change, negative = cytotoxic” value is on record?
Answer: -29.4% (inactive)

Question: With `CCCCC(CC)COC(=O)OOC(C)(C)C` (centres undefined) as the compound, how does the “viability change, negative = cytotoxic” value read?
Answer: 2.5% (inactive)

Question: Which “viability change, negative = cytotoxic” value does the source give for `CC(=O)[O-].CC(=O)[O-].CC(=O)[O-].[Cr+3]` here?
Answer: -3.26% (inactive)

Question: For `COC(=O)C(C)N(C(=O)c1ccco1)c1c(C)cccc1C` (centres undefined), which “viability change, negative = cytotoxic” value is on record?
Answer: 3.06% (inactive)

Question: With `CCCN` as the compound, how does the “viability change, negative = cytotoxic” value read?
Answer: 2.44% [at 95 µM] (inactive)

Question: With `O=C1C[C@@H]2OCC=C3CN4CC[C@]56c7ccccc7N1[C@H]5[C@H]2[C@H]3C[C@H]46` as the compound, how does the “viability change, negative = cytotoxic” value read?
Answer: -0.176% (inactive)

Question: With `Cc1ccc2cc3c(ccc4ccccc43)c3c2c1CC3` as the compound, how does the “viability change, negative = cytotoxic” value read?
Answer: -0.798% (inactive)

Question: For `COP(=S)(OC)Oc1nc(Cl)c(Cl)cc1Cl`, which “viability change, negative = cytotoxic” value is on record?
Answer: -0.118% (inactive)

Question: With `Cc1cc2c3c(c1)C(c1ccccc1)=N[C@@H](NC(=O)c1ccncc1)C(=O)N3CC2` as the compound, how does the “viability change, negative = cytotoxic” value read?
Answer: 8.68% (inactive)

Question: For `c1ccc(Nc2ccc(Nc3ccccc3)cc2)cc1`, which “viability change, negative = cytotoxic” value is on record?
Answer: -1.99% (inactive)

Question: With `Oc1ccc2[nH]cc(CCCCN3CC=C(c4ccccc4)CC3)c2c1` as the compound, how does the “viability change, negative = cytotoxic” value read?
Answer: -0.345% (inactive)

Question: For `CCCCn1cc[n+](C)c1` (tested in a mixture with another compound), which “viability change, negative = cytotoxic” value is on record?
Answer: 2.53% (inactive)

Question: With `O=[N+]([O-])c1cccc2cccc([N+](=O)[O-])c12` as the compound, how does the “viability change, negative = cytotoxic” value read?
Answer: 2.69% [at 95 µM] (inactive)

Question: For `COP(=S)(OC)Oc1ccc([N+](=O)[O-])c(C)c1`, which “viability change, negative = cytotoxic” value is on record?
Answer: -11.4% (inactive)

Question: With `CC(O)C(=O)[O][Hg][c]1ccccc1` (centres undefined) as the compound, how does the Potency read?
Answer: 4.86 µM (active)

Question: Which “viability change, negative = cytotoxic” value does the source give for `BrCC(Br)(Br)Br` here?
Answer: 6.23% [at 95 µM] (inactive)

Question: For `O=C(N[C@H]1N=C(c2ccccc2F)c2cccc3c2N(CC3)C1=O)c1cc2ccccc2[nH]1`, which “viability change, negative = cytotoxic” value is on record?
Answer: 2.79% (inactive)

Question: With `CCC[CH2][Sn]([CH2]CCC)([O]C(C)=O)[O]C(C)=O` as the compound, how does the “viability change, negative = cytotoxic” value read?
Answer: -2.95% [at 95 µM] (inactive)
